The record followed here is PubChem BioAssay (NCATS).

The nature of test [1]: qHTS of pediatric cancer cell lines to identify multiple opportunities for drug repurposing: Primary screen for SK-N-SH cells (AID 1347098). Further: nearly all actives have a fitted effect of over 65% in size. In a few lines: (§1)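 Cells (500-1,000/well) rested 5 h, then received compounds for 48 h; metabolically active cells were measured by CellTiter-Glo luminescence. Final concentrations spanned up to 46 µM (MIPE, 11-point) or 0.59 nM-46 µM (NPC, 8-point) in primary screens, 11-point in follow-ups.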
(In general: Quantitative high-throughput screening tests each substance at several concentrations.)

Test [2] can be described thus: qHTS of pediatric cancer cell lines to identify multiple opportunities for drug repurposing: Primary screen for NB1643 cells (AID 1347099). Further: nearly all actives have a fitted effect of over 50% in size. The method in brief:
(§2)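 Cells seeded at 500-1,000 cells/well in growth media, rested 5 hours at 37 degrees C, 5% CO2, then dosed; MIPE compounds at 11-point (from 0.78 nM) and NPC at 8-point (from 0.59 nM) final concentrations. Viability by CellTiter-Glo luminescence after 48 hours.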

Test [3] is described as follows: qHTS of pediatric cancer cell lines to identify multiple opportunities for drug repurposing: Primary screen for LAN-5 cells (AID 1347100). In a few lines: (§3)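 Cells (500-1,000/well) in growth media were settled 5 h at 37 degrees C, then given compounds for 48 h. Viability was read as CellTiter-Glo luminescence. Primary runs used MIPE at 11 points (0.78 nM-46 µM) and NPC at 8 points (0.59 nM-46 µM); follow-ups used 11 points.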

Test [4] can be described thus: qHTS of pediatric cancer cell lines to identify multiple opportunities for drug repurposing: Primary screen for BT-12 cells (AID 1347101). Further: nearly all actives have a fitted effect of over 25% in size. In a few lines:
as §1

Test [5] in a line: qHTS of pediatric cancer cell lines to identify multiple opportunities for drug repurposing: Primary screen for Rh18 cells (AID 1347102). Further: nearly all actives have a fitted effect of over 65% in size. In a few lines:
as §3

A short description of test [6]: qHTS of pediatric cancer cell lines to identify multiple opportunities for drug repurposing: Primary screen for OHS-50 cells (AID 1347103). Further: nearly all actives have a fitted effect of over 40% in size. In a few lines:
as §1

A short description of test [7]: qHTS of pediatric cancer cell lines to identify multiple opportunities for drug repurposing: Primary screen for RD cells (AID 1347104). Further: nearly all actives have a fitted effect of over 55% in size. In a few lines: as §2
The nature of test [8]: qHTS of pediatric cancer cell lines to identify multiple opportunities for drug repurposing: Primary screen for MG 63 (6-TG R) cells (AID 1347105). Further: nearly all actives have a fitted effect of over 50% in size. In a few lines: as §2
A short description of test [9]: qHTS of pediatric cancer cell lines to identify multiple opportunities for drug repurposing: Primary screen for control Hh wild type fibroblast cells (AID 1347106). Further: nearly all actives have a fitted effect of over 55% in size. The method in brief:
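Viability after 48 h compound treatment at 37C, 500-1,000 cells/well, read as ATP luminescence with CellTiter-Glo. Primary screens used 11-point (MIPE, 0.78 nM-46 µM) or 8-point (NPC, 0.59 nM-46 µM) final concentrations; follow-up screens used 11-point dilutions.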

Test [10] can be described thus: qHTS of pediatric cancer cell lines to identify multiple opportunities for drug repurposing: Primary screen for Rh30 cells (AID 1347107). Further: nearly all actives have a fitted effect of over 75% in size. The method in brief:
as §3

Test [11] is described as follows: qHTS of pediatric cancer cell lines to identify multiple opportunities for drug repurposing: Primary screen for Rh41 cells (AID 1347108). Further: nearly all actives have a fitted effect of over 70% in size. The method in brief:
as §2

Test [12] in a line: qHTS of pediatric cancer cell lines to identify multiple opportunities for drug repurposing: Confirmatory screen for NB1643 cells (AID 1347109). Further: nearly all actives have a fitted effect of over 45% in size. In a few lines:
as §3

Test [13] is described as follows: qHTS of pediatric cancer cell lines to identify multiple opportunities for drug repurposing: Confirmatory screen for SK-N-MC cells (AID 1347111).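 Further: cells exposed to compound for 48 h before the readout; nearly all actives have a fitted effect of over 70% in size.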 The method in brief: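 Metabolically active cells were quantified by ATP-dependent luminescence (CellTiter-Glo, 15 min at room temperature) following 48 h treatment. Cells had been plated at 500-1,000 per well and settled for 5 h beforehand.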

Test [14] can be described thus: qHTS of pediatric cancer cell lines to identify multiple opportunities for drug repurposing: Confirmatory screen for BT-12 cells (AID 1347112). Further: nearly all actives have a fitted effect of over 55% in size. In a few lines: as §3
A short description of test [15]: qHTS of pediatric cancer cell lines to identify multiple opportunities for drug repurposing: Confirmatory screen for LAN-5 cells (AID 1347113). Further: nearly all actives have a fitted effect of over 65% in size. In a few lines:
as §3

Test [16] can be described thus: qHTS of pediatric cancer cell lines to identify multiple opportunities for drug repurposing: Confirmatory screen for DAOY cells (AID 1347114). Further: nearly all actives have a fitted effect of over 65% in size. The method in brief:
(§4)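 Viability measured as metabolically active cells via CellTiter-Glo luminescence following 48 hours of compound exposure, 11-point dilutions in confirmatory testing. 500-1,000 cells/well plated 5 hours before dosing; controls were DMSO and 2.3 µM bortezomib.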

Test [17] in a line: qHTS of pediatric cancer cell lines to identify multiple opportunities for drug repurposing: Confirmatory screen for NB-EBc1 cells (AID 1347115).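 Further: cells exposed to compound for 48 h before the viability read; nearly all actives have a fitted effect of over 45% in size.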 In a few lines: as §3
A short description of test [18]: qHTS of pediatric cancer cell lines to identify multiple opportunities for drug repurposing: Confirmatory screen for SJ-GBM2 cells (AID 1347116). Further: nearly all actives have a fitted effect of over 60% in size. The method in brief:
as §4

Test [19] is described as follows: qHTS of pediatric cancer cell lines to identify multiple opportunities for drug repurposing: Confirmatory screen for A673 cells (AID 1347110). The method in brief: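 Viability was read as ATP luminescence (CellTiter-Glo) after 48 h of compound exposure at 37 C in A673 cells seeded at 500-1,000/well. Titrations reached 46 uM final, with 11 points in the confirmatory screen. Concentration-response curves were fitted directly.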

Records with an inconclusive call do not appear. Active and inactive are the calls of the source. The call rests on the fitted dose curve; in most records, active means well fitted curve in the direction sought with a large enough effect; inconclusive means small, poorly fitted or top-dose-only effect, or another doubt; inactive means no such curve, though single readings can be large; an effect the other way counts as inactive or inconclusive.
Potency means the concentration at half of the fitted maximal effect.

In the case of `COCCn1c2c([n+](Cc3cnccn3)c1C)C(=O)c1ccccc1C2=O`, the Potency was 482 nM (active) in [1]; 209 nM (active) in test [2]; 4.7 nM (active) in [3]; 34.3 nM (active) in test [4]; 33.2 nM (active) in test [5]; 15.3 nM (active) in [6]. The Potency is 11.8 nM (active) in test [7]; 187 nM (active) in test [8]; 264 nM (active) in [9]; 14.8 nM (active) in test [10]; 46.9 nM (active) in [11]; 208 nM (active) in test [12]. The Potency in test [13] is 9.3 nM (active); in test [14], 9.3 nM (active); in test [15], 5.9 nM (active); in test [16], 41.4 nM (active); in test [17], 1040 nM (active); in test [18] it was 65.7 nM (active).
Take `O=C(C=Cc1cccc(S(=O)(=O)Nc2ccccc2)c1)NO`: the Potency in test [1] is 6220 nM (active); in test [2], 679 nM (active); in test [3], 1210 nM (active); in test [4], 11100 nM (active); in [5], 1910 nM (active); in test [6], 3950 nM (active). Also, the Potency in [7] is 9590 nM (active); in test [8], 6790 nM (active); in test [11] it was 6790 nM (active); in [12] it was 1350 nM (active); in test [19] it was 6030 nM (active); in test [13] it was 1510 nM (active). Further, the Potency is 38000 nM (active) in test [14]; 1700 nM (active) in test [15]; 19100 nM (active) in test [16]; 2140 nM (active) in test [17]; 2140 nM (active) in [18].
On to `CC(C)C[C@H](NC(=O)CNC(=O)c1cc(Cl)ccc1Cl)B(O)O`, for which the Potency in [1] was 383 nM (active); in test [2] it was 590 nM (active); in test [3], 132 nM (active); in [4], 344 nM (active); in [5] it was 235 nM (active); in [6] it was 6110 nM (active). The Potency was 1320 nM (active) in test [7]; 235 nM (active) in test [8]; 1050 nM (active) in [9]; 1870 nM (active) in test [10]; 469 nM (active) in [11]; 465 nM (active) in test [19]. Further, the Potency in [14] is 465 nM (active); in test [16], 185 nM (active); in test [18], 185 nM (active). Further, the Potency result in test [13] is “inactive”.
`Cc1cn2c(-c3cn[nH]c3)cnc2c(Nc2ccc(C(=O)N3CCNCC3)cc2F)n1`: the Potency was 24100 nM (active) in [1]; 18700 nM (active) in test [2]; 16600 nM (active) in test [3]; 16600 nM (active) in test [5]; 13700 nM (active) in test [6]; 16600 nM (active) in [7]. Besides, the Potency is 18700 nM (active) in [11]; 9270 nM (active) in [12]; 8270 nM (active) in [19]; 26100 nM (active) in [13]; 13100 nM (active) in test [15]. Further, in test [17], the Potency entry is “inactive”.
In the case of `Cc1cc(Nc2cc(NC(=O)c3c(Cl)cccc3Cl)ccn2)nc(N)n1`, the Potency in test [1] is 6070 nM (active); in test [2] it was 11800 nM (active); in test [3], 1870 nM (active); in [4] it was 544 nM (active); in test [6] it was 8630 nM (active); in [7], 935 nM (active). The Potency in test [8] is 11800 nM (active); in test [12], 5850 nM (active); in test [19] it was 603 nM (active); in [13], 657 nM (active); in test [14] it was 1310 nM (active); in [15], 9270 nM (active). The Potency result in test [10] and in [18] was “inactive” each time.
On to `Cn1c2ccccc2c2c3c(c4c5ccccc5n(CCC#N)c4c21)CNC3=O`, for which the Potency in test [1] is 5410 nM (active); in test [2], 1870 nM (active); in test [3], 5900 nM (active); in test [6], 5440 nM (active); in test [8], 14800 nM (active); in [12], 20800 nM (active). The Potency in test [13] is 465 nM (active); in test [17], 23300 nM (active). Besides, the Potency result in test [14] was “inactive”.
Consider `Cc1c(Cn2c(C)nc3c(C(=O)O)cc(N4CCOCC4)cc32)cccc1C(F)(F)F`, for which the Potency result in [3], in [4], in test [5], in [9], in test [12] and in test [14] was “inactive” each time. For the same compound, the Potency entry in [17] and in test [18] was “inactive” throughout. In addition, the Potency in [7] was 1660 nM (active); in test [8] it was 2960 nM (active); in test [11], 7430 nM (active).
For `CN(C1CCc2c(c3ccccc3n2CC(=O)O)C1)S(=O)(=O)c1ccc(F)cc1` (stereo not given), the Potency is 1320 nM (active) in test [2], 5260 nM (active) in [3], 4180 nM (active) in [7] and 3720 nM (active) in [11]. The Potency entry in test [9] is “inactive”.
For `Cc1c(NC(=O)OC[C@@H]2COCCN2)cn2ncnc(Nc3ccc4c(cnn4Cc4cccc(F)c4)c3)c12`, the Potency in test [3] is 20900 nM (active); in test [4], 24300 nM (active); in test [8], 187 nM (active); in test [19] it was 18500 nM (active); in [14], 26100 nM (active); in [16], 20800 nM (active). In addition, the Potency result in test [9], in [12] and in [17] was “inactive” each time.
For `COc1cc(C)c(Sc2cnc(NC(=O)c3ccc(CNC(C)C(C)C)cc3)s2)cc1C(=O)N1CCN(C(C)=O)CC1` (stereo not given), the Potency was 12100 nM (active) in test [1]; 2640 nM (active) in test [3]; 24300 nM (active) in test [4]; 2430 nM (active) in test [6]; 14800 nM (active) in test [7]; 11800 nM (active) in [8]. The Potency is 8330 nM (active) in [10] and 2640 nM (active) in test [11]. Also, the Potency entry in test [9] was “inactive”.
As to `COc1ccc(C=Cc2cc(OC)c(OC)c(OC)c2)cc1O`, the Potency in [3] is 1 nM (active); in test [19] it was 18.5 nM (active); in [13] it was 16.5 nM (active); in test [15], 52.2 nM (active); in test [16] it was 73.7 nM (active); in test [17], 14.7 nM (active). In addition, the Potency result in [7], in [8], in test [9] and in test [10] was “inactive” each time.
As for `CCN(CC)CCNC(=O)c1ccc2nc(-c3ccccc3)c(-c3ccc(CN4CCC(n5c(=O)[nH]c6ccccc65)CC4)cc3)nc2c1`, the Potency is 27100 nM (active) in test [1]; 5900 nM (active) in [3]; 2350 nM (active) in test [5]; 3320 nM (active) in [7]; 7430 nM (active) in [8]; 9350 nM (active) in [9]. Besides, the results for the Potency in test [10] and in test [11] were 18700 nM (active) and 10500 nM (active), respectively.
As for `Cc1cccc(C=NNc2cc(N3CCOCC3)nc(OCCc3ccccn3)n2)c1`, the Potency in test [1] is 24100 nM (active); in [2], 16600 nM (active); in test [6], 24300 nM (active). The Potency entry in test [8] and in [9] was “inactive” in each case.
Consider `Cc1nc2ccc(CN(C)c3ccc(C(=O)N[C@@H](CCC(=O)O)C(=O)O)s3)cc2c(=O)[nH]1`, for which the Potency result in test [2], in test [5], in [7], in test [9], in test [10] and in test [11] was “inactive” throughout. The Potency result in test [12], in [14], in [15] and in test [16] was “inactive” in each case. Further, the Potency in test [19] was 82.7 nM (active); in test [13] it was 18.5 nM (active).
